Source: the supplement of paper PMC10037445
Over roughly 2,900 compounds, “NF-kB SEAP reporter activity, fold change vs agonist alone” has its median near 0.99; the highest 2% begin near 2.6. The entries come from a sample that favours the highest values as a whole.

Assays:
[1] = tested on: RAW-Dual; assay: NF-kB SEAP reporter activity, fold change vs agonist alone; cytotoxicity flag (confluency mask): cytotoxic (confluency <70% of control); higher = enhanced NF-kB activity
Method in brief: (§1)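 After 50 nL of library stock was delivered by pin tool to RAW-Dual macrophages (50,000 cells/well, DMEM, 384-well plates), a PRR agonist was added 1 h later and the plates were kept at 37 °C, 5% CO2. Twenty hours later, IRF was read from supernatant by QuantiLuc luminescence and NF-κB by QuantiBlue absorbance at 620 nm. Reporter activity is stated as fold change over agonist-alone wells. Wells with IncuCyte confluency under 70% of agonist controls in both mask sets were counted as cytotoxic.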

[2] = tested on: RAW-Dual; assay: NF-kB SEAP reporter activity, fold change vs agonist alone; higher = enhanced NF-kB activity; settings: library stock concentration (final ~1000-fold dilution): 10 mM
Method in brief: as §1

[3] = tested on: RAW-Dual; assay: NF-kB SEAP reporter activity, fold change vs agonist alone; cytotoxicity flag (confluency mask): not cytotoxic; higher = enhanced NF-kB activity
Method in brief: as §1

[4] = agonist: ODN 1826 (TLR9) 0.5 ug/mL
[5] = agonist: Pam2CSK4 (TLR2/6) 0.1 ug/mL
[6] = agonist: Pam3CSK4 (TLR2/1) 0.1 ug/mL
[7] = cytotoxicity flag (confluency mask): not cytotoxic, agonist: Imiquimod (TLR7) […]
[8] = cytotoxicity flag (confluency mask): not cytotoxic, agonist: MPLA (TLR4) […]

Compound: C1=CCOCc2cc(ccc2OCCN2CCCC2)Nc2nccc(n2)-c2cccc(c2)COC1 (library stock concentration (final ~1000-fold dilution): 10 mM)
- NF-kB SEAP reporter activity ([1]; agonist: LPS (TLR4) 0.1 ug/mL): 0.498
- NF-kB SEAP reporter activity [1, 4]: 0.245
- NF-kB SEAP reporter activity [1, 5]: 0.176
- NF-kB SEAP reporter activity [1, 6]: 0.256

Compound: C1=CCOCc2cc(ccc2OCCN2CCCC2)Nc2nccc(n2)-c2cccc(c2)COC1
- NF-kB SEAP reporter activity ([2]; cytotoxicity flag (confluency mask): cytotoxic (confluency <70% of control), agonist: Imiquimod (TLR7) […]): 1.52
- NF-kB SEAP reporter activity ([2]; cytotoxicity flag (confluency mask): cytotoxic (confluency <70% of control), agonist: MPLA (TLR4) […]): 0.838

Compound: CC(C)n1cc(-c2ccc3c(c2)N(C)CC3)c2c(NS(=O)(=O)c3ccn(C)n3)ccnc21 (library stock concentration (final ~1000-fold dilution): 10 mM)
- NF-kB SEAP reporter activity ([3]; agonist: LPS (TLR4) 0.1 ug/mL): 1.25
- NF-kB SEAP reporter activity [3, 4]: 1.12
- NF-kB SEAP reporter activity [3, 5]: 1.14
- NF-kB SEAP reporter activity [3, 6]: 1.07

Compound: CC(C)n1cc(-c2ccc3c(c2)N(C)CC3)c2c(NS(=O)(=O)c3ccn(C)n3)ccnc21
- NF-kB SEAP reporter activity [2, 7]: 0.948
- NF-kB SEAP reporter activity [2, 8]: 1.02

Compound: O=C1c2c(O)cc(O)cc2OC(c2cc(O)c(O)c(O)c2)C1O (stereo unspecified)
- NF-kB SEAP reporter activity [2, 7]: 0.946
- NF-kB SEAP reporter activity [2, 8]: 1.07

Compound: O=C1c2c(O)cc(O)cc2OC(c2cc(O)c(O)c(O)c2)C1O (stereo unspecified) (library stock concentration (final ~1000-fold dilution): 10 mM)
- NF-kB SEAP reporter activity ([3]; agonist: LPS (TLR4) 0.1 ug/mL): 0.954
- NF-kB SEAP reporter activity [3, 4]: 1.02
- NF-kB SEAP reporter activity [3, 5]: 0.798
- NF-kB SEAP reporter activity [3, 6]: 0.657

Compound: CC(C)(C)NC(=O)c1cncn1C1CCN(c2ccc(-c3nnc(C(F)(F)F)o3)cn2)CC1
- NF-kB SEAP reporter activity [2, 7]: 1.87
- NF-kB SEAP reporter activity [2, 8]: 2.37

Compound: CC(C)(C)NC(=O)c1cncn1C1CCN(c2ccc(-c3nnc(C(F)(F)F)o3)cn2)CC1 (library stock concentration (final ~1000-fold dilution): 10 mM)
- NF-kB SEAP reporter activity ([3]; agonist: LPS (TLR4) 0.1 ug/mL): 6.27
- NF-kB SEAP reporter activity [3, 4]: 3.15
- NF-kB SEAP reporter activity [3, 5]: 1.66
- NF-kB SEAP reporter activity [3, 6]: 2.84

Compound: CC1(C)CCC2(C(=O)O)CCC3(C)C(=CCC4C5(C)CCC(=O)C(C)(C)C5CCC43C)C2C1 (stereo unspecified) (library stock concentration (final ~1000-fold dilution): 10 mM)
- NF-kB SEAP reporter activity ([3]; agonist: LPS (TLR4) 0.1 ug/mL): 0.91
- NF-kB SEAP reporter activity [3, 4]: 0.824
- NF-kB SEAP reporter activity [3, 5]: 0.664
- NF-kB SEAP reporter activity [3, 6]: 0.842

Compound: CC1(C)CCC2(C(=O)O)CCC3(C)C(=CCC4C5(C)CCC(=O)C(C)(C)C5CCC43C)C2C1 (stereo unspecified)
- NF-kB SEAP reporter activity [2, 7]: 0.8
- NF-kB SEAP reporter activity [2, 8]: 1.27

Compound: CC(=O)N1c2ccc(-c3ccc(C(=O)O)cc3)cc2C(Nc2ccc(Cl)cc2)CC1C (stereo unspecified) (library stock concentration (final ~1000-fold dilution): 10 mM)
- NF-kB SEAP reporter activity ([3]; agonist: LPS (TLR4) 0.1 ug/mL): 4.2
- NF-kB SEAP reporter activity [3, 4]: 2.49
- NF-kB SEAP reporter activity [3, 5]: 1.06
- NF-kB SEAP reporter activity [3, 6]: 1.85

Compound: CC(=O)N1c2ccc(-c3ccc(C(=O)O)cc3)cc2C(Nc2ccc(Cl)cc2)CC1C (stereo unspecified)
- NF-kB SEAP reporter activity [2, 7]: 1.56
- NF-kB SEAP reporter activity [2, 8]: 2.37

Compound: CC(=O)OC12COC1CC(O)C1(C)C(=O)C(O)C3=C(C)C(OC(=O)C(O)C(NC(=O)OC(C)(C)C)c4ccccc4)CC(O)(C(OC(=O)c4ccccc4)C21)C3(C)C.O.O.O (stereo unspecified)
- NF-kB SEAP reporter activity [2, 7]: 1.07
- NF-kB SEAP reporter activity [2, 8]: 1.23

Compound: CC(=O)OC12COC1CC(O)C1(C)C(=O)C(O)C3=C(C)C(OC(=O)C(O)C(NC(=O)OC(C)(C)C)c4ccccc4)CC(O)(C(OC(=O)c4ccccc4)C21)C3(C)C.O.O.O (stereo unspecified) (library stock concentration (final ~1000-fold dilution): 10 mM)
- NF-kB SEAP reporter activity ([3]; agonist: LPS (TLR4) 0.1 ug/mL): 1.26
- NF-kB SEAP reporter activity [3, 4]: 0.91
- NF-kB SEAP reporter activity [3, 5]: 0.697
- NF-kB SEAP reporter activity [3, 6]: 0.713

Compound: CC1OC(OC2C(O)C(OCCc3ccc(O)c(O)c3)OC(CO)C2OC(=O)/C=C/c2ccc(O)c(O)c2)C(O)C(O)C1O (stereo unspecified) (library stock concentration (final ~1000-fold dilution): 10 mM)
- NF-kB SEAP reporter activity ([3]; agonist: LPS (TLR4) 0.1 ug/mL): 1.21
- NF-kB SEAP reporter activity [3, 4]: 1.05
- NF-kB SEAP reporter activity [3, 5]: 1.03
- NF-kB SEAP reporter activity [3, 6]: 1.11

Compound: CC1OC(OC2C(O)C(OCCc3ccc(O)c(O)c3)OC(CO)C2OC(=O)/C=C/c2ccc(O)c(O)c2)C(O)C(O)C1O (stereo unspecified)
- NF-kB SEAP reporter activity [2, 8]: 1.02

Compound: CN1CCCN=C1/C=C/c1cccc(O)c1.O=C(O)c1cc2ccccc2c(Cc2c(O)c(C(=O)O)cc3ccccc23)c1O (library stock concentration (final ~1000-fold dilution): 10 mM)
- NF-kB SEAP reporter activity ([3]; agonist: LPS (TLR4) 0.1 ug/mL): 0.973
- NF-kB SEAP reporter activity [3, 4]: 0.993
- NF-kB SEAP reporter activity [3, 5]: 1.01
- NF-kB SEAP reporter activity [3, 6]: 0.594

Compound: CN1CCCN=C1/C=C/c1cccc(O)c1.O=C(O)c1cc2ccccc2c(Cc2c(O)c(C(=O)O)cc3ccccc23)c1O
- NF-kB SEAP reporter activity [2, 7]: 0.944
- NF-kB SEAP reporter activity [2, 8]: 1.12

Compound: CC(C)N1CCN(Cc2cnc(-c3cc(-c4cccc5[nH]ccc45)cc4[nH]ncc34)o2)CC1
- NF-kB SEAP reporter activity [2, 7]: 0.519
- NF-kB SEAP reporter activity [2, 8]: 1.83

Compound: CC(C)N1CCN(Cc2cnc(-c3cc(-c4cccc5[nH]ccc45)cc4[nH]ncc34)o2)CC1 (library stock concentration (final ~1000-fold dilution): 10 mM)
- NF-kB SEAP reporter activity ([3]; agonist: LPS (TLR4) 0.1 ug/mL): 4.66
- NF-kB SEAP reporter activity [3, 4]: 0.196
- NF-kB SEAP reporter activity [3, 5]: 0.982
- NF-kB SEAP reporter activity [3, 6]: 1.86

Compound: C[N+]1(C)CCC[C@H]1C(=O)O
- NF-kB SEAP reporter activity [2, 7]: 0.952
- NF-kB SEAP reporter activity [2, 8]: 0.985

Compound: C[N+]1(C)CCC[C@H]1C(=O)O (library stock concentration (final ~1000-fold dilution): 10 mM)
- NF-kB SEAP reporter activity ([3]; agonist: LPS (TLR4) 0.1 ug/mL): 1.08
- NF-kB SEAP reporter activity [3, 4]: 1.08
- NF-kB SEAP reporter activity [3, 5]: 1.16
- NF-kB SEAP reporter activity [3, 6]: 1.08

Compound: CCCC(NC(=O)/C(C#N)=C/c1cccc(Br)n1)c1ccccc1 (stereo unspecified)
- NF-kB SEAP reporter activity [2, 7]: 0.971
- NF-kB SEAP reporter activity [2, 8]: 0.962

Compound: CCCC(NC(=O)/C(C#N)=C/c1cccc(Br)n1)c1ccccc1 (stereo unspecified) (library stock concentration (final ~1000-fold dilution): 10 mM)
- NF-kB SEAP reporter activity ([3]; agonist: LPS (TLR4) 0.1 ug/mL): 0.416
- NF-kB SEAP reporter activity [3, 4]: 0.925
- NF-kB SEAP reporter activity [3, 5]: 0.387
- NF-kB SEAP reporter activity [3, 6]: 0.838
